What follows are sequences tested against NAA35 (assay: pooled miR-30 sensor sort-seq; sequence = guide strand). Settings: shRNA.

First: TTATTATATAGGTAGCACTTGG
Second: TTATTTTTGCATATCGAGGGAA
The sensor-assay potency score (higher = more potent) of the first is lower: -0.806 for the first, 0.0226 for the second.

Going from TCTATTAACCTCATGGTCCGGG to TAATTATTTTTGCATATCGAGG, the sensor-assay potency score (higher = more potent) falls from 0.321 to -1.65.

Going from TATGTAATAGTACTCGTGCATA to TAGTTCACCATTTCTTCCCTTT, the sensor-assay potency score (higher = more potent) rises from -1.06 to 0.00785.

First: TATATAGGTAGCACTTGGGGGA
Second: ATATATGTAATAGTACTCGTGC
The sensor-assay potency score (higher = more potent) of the first is lower: -0.0355 for the first, 0.454 for the second.

Compared with TTATATAGGTAGCACTTGGGGG, TTATTCTATCTATTAATCTTGC is higher in sensor-assay potency score (higher = more potent): -1.1 for the first, -0.493 for the second.

Going from TTAATTCTCGACAAGCTTCTTC to TACTGCTAAACATTGTTGGTGT, the sensor-assay potency score (higher = more potent) falls from 0.731 to 0.709.

Each sequence was assayed against NAALADL1 in the same assay as above. Settings: shRNA.

Compared with TTGATGTCGGCAGGGTCTGTGT, TTCCCATACAGCACGTAGCGAT is higher in sensor-assay potency score (higher = more potent): -1.45 for the first, -0.768 for the second.

Compared with TAGACGCTCACATTCACCTGGC, TACAGAGCAGGTCTCTTGCATC is lower in sensor-assay potency score (higher = more potent): 0.571 for the first, -0.894 for the second.

Compared with TTCTGCAGTGTTGATATGCGTT, TTGTCGTAGATGCTCAGGTCGC is lower in sensor-assay potency score (higher = more potent): -0.417 for the first, -1.1 for the second.

Compared with TCTGTGTACACCAGCACCCCAG, TTGAGGGGCAGGAAGAAGCTGT is higher in sensor-assay potency score (higher = more potent): -1.23 for the first, -0.568 for the second.

Going from TCTCACTGTAGTCACTGACTTT to TTACAGAGCAGGTCTCTTGCAT, the sensor-assay potency score (higher = more potent) rises from -1.01 to -0.148.

Each sequence was assayed against NAGA in the same assay as above. Settings: shRNA.

First: TGAAGTTGGTTTCATCTCGGAG
Second: TTGAGCATGTCTACCTTCCACT
The sensor-assay potency score (higher = more potent) of the first is higher: -0.453 for the first, -1.03 for the second.

Compared with TTGTCCAGCATCAGCACCTGGG, TTCGATGAGAGATTTTTCCTTG is higher in sensor-assay potency score (higher = more potent): -0.84 for the first, 0.59 for the second.

First: TCATATATCACAGACCCGGTGA
Second: TTGCTCAGCAACGTCTGTGGGG
The sensor-assay potency score (higher = more potent) of the first is higher: -0.0849 for the first, -0.463 for the second.

Going from TTCGAAAACTTCCAAATCCTGA to TTGATGATCACTGTGAAGTTGG, the sensor-assay potency score (higher = more potent) rises from -0.213 to 0.614.

Going from TTGTCCAGTGTGGTGCCTGGGT to TTGATTTTGATCATGAGTGGAT, the sensor-assay potency score (higher = more potent) rises from -0.646 to 0.182.

Going from TTTTCCTTGTGAATCCTGCGTC to TTGGACAGGGCATAGAACCTGG, the sensor-assay potency score (higher = more potent) falls from 0.331 to -0.532.

What follows are sequences tested against NAGPA in the same assay as above. Settings: shRNA.

First: TGTCTCGTCACACTCTGTGGCT
Second: TCGTTGATGTAGATGCTTCCAT
The sensor-assay potency score (higher = more potent) of the first is lower: -0.832 for the first, -0.346 for the second.

Compared with TGTGTCTCGTCACACTCTGTGG, TTGAGCACAAAGGTGGCAGAGC is higher in sensor-assay potency score (higher = more potent): -1.05 for the first, -0.854 for the second.

From the OligoGym collection
